These results are taken from PubChem BioAssay (EPA / NIEHS).

“And” between values parts separate entries of the source, which are not always exact repeats. Identical values can stand only once. The source made the active and inactive calls. The calls were made as follows: active = hit-call score of the fitted dose curve at least 0.9, where 1 is the maximum; inactive = score below 0.9.

Read-out in this experiment: Intercellular Adhesion Molecule 1 (ICAM1), ICAM1 (gene 3383)
Kind of experiment: BSK_hDFCGF_ICAM1: BioMAP Diversity Plus: hDFCGF Assay for Intercellular Adhesion Molecule 1 (ICAM1) Biomarker Activity (AID 2284287). Conditions: primary human foreskin fibroblasts. As to the method:
BSK_hDFCGF is a cell-based, multiplexed-readout assay that uses foreskin fibroblast, a human skin primary cell, with measurements taken at 24 hours after chemical dosing in a 96-well plate.BSK_hDFCGF_ICAM1 is an assay component measured in the BSK_hDFCGF assay. It measures ICAM-1 antibody related to regulation of gene expression using ELISA technology.Data from the assay component BSK_hDFCGF_ICAM1 was analyzed at the endpoint, BSK_hDFCGF_ICAM1, in the positive analysis fitting direction relative to DMSO as the negative control and baseline of activity. Using a type of binding reporter, gain or loss-of-signal activity can be used to understand protein changes. To generalize the intended target to other relatable targets, this assay endpoint is annotated to the 'cell adhesion molecules' intended target family, where the subfamily is 'Immunoglobulin CAM'.
The levels of cell surface (or secreted, indicated by the prefix "s") biomarker endpoints were measured by ELISA. Overt cytotoxicity to cells in confluent adherent cultures (all systems other than the BT system) was assessed by measuring total protein levels using sulforhodamine B (SRB) staining in parallel cultures at the time of biomarker measurements, indicated as SRB endpoints. For proliferation assays for adherent cell types, individual cell types are cultured at sub-confluence and relative cell numbers quantified by SRB staining at time points optimized for each system (48 h: 3C and CASM3C systems; 72 h: BT and HDF3CGF systems; 96 h: SAg system). SRB was performed by staining cells with 0.1% SRB after fixation with 10% TCA and reading wells at 560 nm.Viability and proliferation of PBMC (T cells) was quantified by Alamar Blue reduction for the SAg and BT systems. For PBMC viability (referred to as PBMC Cytotoxicity within the assay endpoint names), cells were plated (75,000/well in a 96-well plate) and then chemical samples added for 1 h before addition of activators, SEB and TSST-1 (20 ng/mL final concentration each). Cells were incubated for 90 h. Then, Alamar Blue (20 uL/well) (Invitrogen, Cat DAL1100) was added for 6 h, and the plates were read with a fluorescence microplate reader at 546/580 nm (excitation/emission). For PBMC proliferation, cells were plated and activated as above but incubated for only 16 h prior to addition of Alamar Blue. Plates were read after 6 h.
On to `OC(C(F)(F)F)(C(F)(F)F)C(O)(C(F)(F)F)C(F)(F)F`, for which the result was inactive.

`C1CN(CCOCCN2CCOCC2)CCO1`: the outcome was inactive.

Turning to `CCCCC(CC)COC(=O)C=Cc1ccc(OC)cc1` (configuration not stated), the result was inactive.

Broadly, the AC50 is the concentration at which the activity in the assay is half-maximal. As for `O=[N+]([O-])c1cc(S(=O)(=O)Nc2ccccc2)ccc1Nc1ccccc1`, the concentration at half-maximal activity (AC50) is 31 µM (active) and 36.6 µM (active).

On to `CC[N+](CC)(CC(=O)Nc1c(C)cccc1C)Cc1ccccc1` (tested in a mixture with another compound), for which the result was inactive.

Regarding `COc1ccc(C(=O)c2ccccc2O)c(O)c1`, the outcome was inactive.

Regarding `COc1cc(CNC(=O)CCCC/C=C/C(C)C)ccc1O`, the outcome was inactive.

As for `Cc1c(C(N)=O)cc([N+](=O)[O-])cc1[N+](=O)[O-]`, the outcome was inactive.

Regarding `CC(C)C1OCCN1CCOC(=O)NCCCCCCNC(=O)OCCN1CCOC1C(C)C` (configuration not stated), the outcome was inactive.

Regarding `CN(C)Cc1cc(C(C)(C)C)c(O)c(C(C)(C)C)c1`, the outcome was inactive.

With `CCC[Si](OC(C)=O)(OC(C)=O)OC(C)=O`, the result was inactive.

Consider `COc1ccccc1Oc1c(NS(=O)(=O)c2ccc(C(C)(C)C)cc2)nc(-c2ncccn2)nc1OCCO`, for which the result was inactive.
